In the library only some 12% were active in any assay of this set; here they are far more common.
JMJD2A Tudor inh = blocks the human JMJD2A Tudor domain. O75164. AlphaScreen JMJD2A-Tudor / H3K4me3 peptide binding. Potency, µM (top dose mostly 114 µM), for the others: at the top dose activity change, negative = inhibition, hits mostly inhibitors. 390,000 compounds, 4.4% hits. AID 504339; also: potency is read from the fitted curve at half-maximal effect; % is scaled to controls: 0 for no effect and ±100 for the full control effect; nearly all actives have a fitted effect of over 50% in size
G9a block = blocks human histone lysine methyltransferase G9a; 350,000 compounds, 8.8% hits; G9a H3K9 monomethylation, AlphaScreen, 2 h; Q96KQ7; Potency, µM (doses to about 102 µM), without a hit: at the top dose activity, negative = inhibition, most hits filed as inhibitors; also: potency is read from the fitted curve at half-maximal effect; % is scaled to controls: 0 for no effect and ±100 for the full control effect; nearly all actives have a fitted effect of over 75% in size
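AlphaScreen detection with an anti-monomethyl H3K9 antibody quantified product after a 2 h room-temperature reaction containing 500 nM biotinylated H3K9 peptide, 20 µM SAM and 20 nM enzyme, which had been preincubated 15 min with compound.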
BAZ2B block = blocks human BAZ2B | AlphaScreen BAZ2B-H3K14Ac peptide displacement | 360,000 compounds, 4.4% hits | Q9UIF8 | AID 504333 | Potency, µM (titrated, usually from 114 µM), for inactives: top-dose activity change, negative = inhibition, usual class: inhibitors; also: potency is read from the fitted curve at half-maximal effect; % is scaled to controls: 0 for no effect and ±100 for the full control effect; nearly all actives have a fitted effect of over 60% in size
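Inhibition is scored as reduced AlphaScreen emission. The BAZ2B/b-H3(5-23)K14Ac complex (50 nM each) in PBS pH 7.4, 0.01% Tween-20 meets compound (up to 110 uM) for 30 min at RT before bead addition.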
Sfp PPTase inh = inhibitors of Bacillus subtilis Sfp phosphopantetheinyl transferase; Biochemical Sfp PPTase activity, qHTS; Potency, µM, without a hit: largest response in the series, negative = inhibition, most hits filed as inhibitors; 310,000 compounds, 3.5% hits; AID 1490;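 also: the enzyme is Sfp with the accession as filed and its product quenches rhodamine fluorescence; potency is read from the fitted curve at half-maximal effect; 0% = enzyme reaction without inhibitor and -100% = no enzyme wells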
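Step 1, compound plus 15 nM Sfp-PPTase, 15 min, room temperature. Step 2, add rhodamine-CoA (5 uM) and BHQ-2-YbbR (12.5 uM). Step 3, read 525/598 nm fluorescence at 0 and 30 min.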
PLK1 PBD block = PLK1 (human) polo-box domain binding inhibition; P53350; Plk1 PBD binding of FITC phosphopeptide, fluorescence polarization; Potency, µM, for the others: max response, negative = inhibition, most hits filed as inhibitors; 360,000 compounds, 2.8% hits; also: potency is read from the fitted curve at half-maximal effect; series mostly up to about 57 µM; % is scaled to controls: 0 for no effect and ±100 for the full control effect; nearly all actives have a fitted effect of over 65% in size
HP1b binding inh = blocks HP1-beta chromodomain binding to methylated histone tails; P83916; AlphaScreen HP1-beta / biotin-H3K9me3 peptide binding; Potency, µM (top dose mostly 114 µM), for inactives: at the highest dose activity change, negative = inhibition, usual class: inhibitors; 390,000 compounds, 0.56% hits; AID 540317; also: potency is read from the fitted curve at half-maximal effect; nearly all actives have a fitted effect of over 70% in size
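Compound inhibition of the preformed complex between 50 nM HP1-beta and 50 nM biotinylated H3K9me3 peptide was read by AlphaScreen. Buffer was PBS pH 7.4 with 0.01% Tween-20. Incubations ran 30 min at room temperature, with 10 ug/mL donor/acceptor beads.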
12-hLO 8HQ R1 = blocks human 12-lipoxygenase product formation in cuvette | purified 12-hLO, cuvette UV 234 nm product formation | shares compounds with BAZ2B block | Potency, µM, hits mostly inhibitors | 35 compounds, 60% hits;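 active = compounds that slowed 12-hLO product formation enough to yield a measured IC50 potency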
JMJD2E inh-1 = inhibitors of human JMJD2E demethylase, 8HQ series round 1. JMJD2E demethylase, FDH-coupled NADH fluorescence. 130 compounds, 89% hits. Potency, µM (series often up to 57 µM), without a hit: at the highest dose activity, negative = inhibition, most hits filed as inhibitors. shares compounds with BAZ2B block
ME-1 prolif = ME-1 cell growth inhibition; ME-1 cell proliferation, ATP luminescence, 48 h; Potency, µM (titrated, usually from 56.1 µM), without a hit: top-dose activity change, negative = inhibition, usual class: inhibitors; 140 compounds, 20% hits; AID 504370; shares compounds with BAZ2B block
JMJD2E inh-2 = confirmation of inhibitors of human JMJD2E demethylase | shares compounds with JMJD2A Tudor inh | Recombinant JMJD2E, FDH-coupled NADH fluorescence (FDH is formaldehyde dehydrogenase) | Potency, µM (series often up to 56.8 µM), for the others: at the highest dose activity change, negative = inhibition, most hits filed as inhibitors | 140 compounds, 93% hits | AID 2677
FDH inh = FDH (Pseudomonas putida) inhibition counter-screen | AID 2680 | FDH enzyme assay, NADH fluorescence kinetic | shares compounds with JMJD2A Tudor inh | Potency, µM (titrated, usually from 56.7 µM), without a hit: at the highest dose activity, negative = inhibition, most hits filed as inhibitors | 140 compounds, 10% hits
Numbers without * were called inactive; i = inactive; u = inconclusive; x = no result given; ! = repeats disagree; [ ] = remark or other dose. Unless noted, calls follow the shape of the dose curve; as a rule, active = well fitted curve in the direction sought with a large enough effect; inconclusive = small, poorly fitted or top-dose-only effect, or another doubt; inactive = no such curve, though single readings can be large; an effect the other way counts as inactive or inconclusive.

SMILES	JMJD2A Tudor inh	G9a block	BAZ2B block	Sfp PPTase inh	PLK1 PBD block	HP1b binding inh	ME-1 prolif	others
Oc1cc(-c2cccnc2)cc2cccnc12	25µM*	28%[12.7 µM]	3.2µM*	x	x	61%	x	JMJD2E inh-1=5.6µM*;JMJD2E inh-2=5.6µM*;FDH inh=-27%
N#CC(C#N)=Cc1ccc(OC(=O)c2ccccn2)cc1	7.9µM*	2.5µM*	8.9µM*	45µM*	-24%	33%	u
c1ccc(-c2ccc(-c3ccccn3)nn2)nc1	x	u	2µM*	16µM*	x	x	18µM*
C(=NN1CCCCCC1)c1ccccc1	u	x	x	x	6%	-33%	x
CCCCCCCCCCCCCCCCCCOC[C@H](COP(=O)([O-])OCC[N+](C)(C)C)OC	x	5%[12.7 µM]	x	15%	x	x	16%
CCN(CCCNC(=O)CN(C)S(=O)(=O)c1ccc2c(c1)CCC(=O)N2)c1cccc(C)c1	-20%	u	-9%	-5%	2%	-2%	x
CC(=O)NC(c1ccco1)c1cc(Cl)c2cccnc2c1O (stereo unspecified)	x	14%[12.7 µM]	32µM*	x	x	x	x	12-hLO 8HQ R1=3µM*;JMJD2E inh-1=32µM*
C=Cn1cc[n+](CC(=O)c2cc(C(C)(C)C)c(O)c(C(C)(C)C)c2)c1	-7%	x	-2%	6%	-3%	41%	x
O=S(=O)(c1ccc(SCc2ccccc2)nc1)N1CCCC1	113%	u	71%	x	-1%	168%	x
Cc1nn(-c2ccccc2)c(Cl)c1/C=N/N1CCN(c2ccccn2)CC1	2%	13%[0.0925 µM]	-1%	19%	-12%	34%	x
CCOC(=O)c1cccc(NC(=O)CCc2nnc3ccc(N4CCCCC4)nn23)c1	-3%	x	0%	3%	-18%	41%	x
NC(=O)C1CCN(S(=O)(=O)c2cc3c(cc2Cl)NC(=O)CO3)CC1	-8%	-2%[59 µM]	2%	x	x	u	x
Nc1nc(-c2ccccc2)c(N=Nc2cccc3ccccc23)s1	11µM*	10µM*	8.9µM*	13%	3%	u	-10%[25.6 µM]
Oc1cccc2cc(-c3ccccc3)cnc12	x	x	x	x	x	x	x	JMJD2E inh-1=16µM*;JMJD2E inh-2=16µM*;FDH inh=0%
Oc1ccc(CNc2cccc(C(F)(F)F)c2)c2cccnc12	x	1.4µM*	22µM*	x	x	x	x	JMJD2E inh-1=7.9µM*;JMJD2E inh-2=7.9µM*;FDH inh=-36%
CCC(=O)NC(c1ccco1)c1cc(Cl)c2cccnc2c1O (stereo unspecified)	u	17%	45µM*	11%	-5%	2%	x	12-hLO 8HQ R1=1µM*;JMJD2E inh-1=6.3µM*;JMJD2E inh-2=6.3µM*;FDH inh=-27%
CCC(C)C(=O)O[C@H]1C[C@@H](C)C=C2C=C[C@H](C)[C@H](CC[C@@H]3C[C@@H](O)CC(=O)O3)C21 (stereo partly specified)	x	x	x	8%	x	x	x
c1cnc2c(c1)ccc1cccnc12	7.9µM*	13µM*	1.6µM*	2.5µM*	-27%	31%	8.9µM*
COc1ccc(N2CC(C(=O)Nc3ccc(S(=O)(=O)N4CCCCC4)cc3)CC2=O)cc1 (stereo unspecified)	-19%	x	-22%	-9%	-3%	15%	x
O=C(O)c1c(NC(=O)N2CCOCC2)sc2c1CCCC2	-10%	-27%	-19%	3%	-11%	2%	x
COC(=O)C(C(=O)OC)[C@@H](NC(=O)OCc1ccccc1)c1ccccc1	x	x	x	21%	x	x	x
O=C(NCCc1ccccc1)c1cccc(Br)n1	x	-2%	x	-18%	x	x	-13%
Cc1ccc(-c2csc(NCCn3c(C(F)(F)F)nc4ccccc43)n2)cc1	-17%	u	-31%	7%	-1%	3%	x
CCC(=O)NC(c1cccs1)c1cc([N+](=O)[O-])c2cccnc2c1O (stereo unspecified)	79µM*	u	7.9µM*	7.1µM*	-8%	-8%	x	12-hLO 8HQ R1=0.8µM*;JMJD2E inh-1=14µM*;JMJD2E inh-2=14µM*;FDH inh=-18%
Cc1ccc(/C(O)=C2\C(=O)C(=O)N(CCCN3CCOCC3)C2c2ccccc2F)cc1 (stereo unspecified)	x	x	x	x	-9%	x	x
SMILES	JMJD2A Tudor inh	G9a block	BAZ2B block	Sfp PPTase inh	PLK1 PBD block	HP1b binding inh	ME-1 prolif	others
COc1ccc(NC(=O)CSc2nnc(C)n2N)cc1S(=O)(=O)N1CCCCC1	0%	-8%[2.33 µM]	3%	x	1%	33%	x
COc1ccc(NC(=O)C(=O)NCCC2CCCCN2S(=O)(=O)c2ccc(F)cc2)cc1 (stereo unspecified)	-14%	u	-28%	x	-28%	3%	x
O=[N+]([O-])c1ccc(O)c(/C=N/NC2=NS(=O)(=O)c3ccccc32)c1	20µM*	u	1.8µM*	29%	11%	42%	u
CC(=O)NC(c1ccco1)c1cc(Br)c2cccnc2c1O (stereo unspecified)	x	8%[12.7 µM]	28µM*	x	x	x	x	12-hLO 8HQ R1=2µM*;JMJD2E inh-1=29µM*
CN(C)CC(O)COc1cccc(OCC(O)CN(C)C)c1 (stereo unspecified)	-14%	-2%[12.7 µM]	6%	9%	-8%	23%	x
O=C1c2ccccc2C(=O)c2cc(S(=O)(=O)Nc3cccc4cccnc34)ccc21	u	x	x	7%	x	x	x
CCC(=O)NC(c1cc(Cl)c2cccnc2c1O)c1cccn1C (stereo unspecified)	u	x	x	x	x	x	x	12-hLO 8HQ R1=3.8µM*;JMJD2E inh-1=16%
c1ccc(-c2n[nH]c(-c3ccccn3)n2)nc1	1µM*	u	0.71µM*	20µM*	-4%	29%	u
CCOC(=O)c1ccc(NC(=O)COC)cc1	0%	-1%[12.7 µM]	0%	10%	-4%	28%	x
CCC(=O)NC(c1ccco1)c1cc(Cl)c2cccnc2c1OC (stereo unspecified)	-13%	-23%[12.7 µM]	-2%	x	x	27%	x	12-hLO 8HQ R1=i;JMJD2E inh-1=32µM*
Oc1csc(Cc2nc(-c3ccccc3F)cs2)n1	-22%	u	-3%	-15%	-12%	43%	1%[25.6 µM]
